According to PubChem BioAssay AID488856 (Sanford-Burnham Center for Chemical Genomics, 2010):
Hit rate of the full screen: of about 1,400 compounds, about 50 (4%) were called active.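 How the source made its calls: active means mean inhibition across replicates above about 26% (limit read from the data); inactive means the rest.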 Only a sample is shown.

Molecular target: Caspase-3 (Homo sapiens) (UniProt P42574)
Experiment: CASP3 inhibitor validation, counterassay for project on UBE2N polyubiquitination blockers, biochemical, one dose (AID 488856);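 further: plate controls were DMSO with caspase-3 for no effect and DMSO wells lacking enzyme for full effect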
Conditions: Recombinant caspase-3, Caspase-Glo 3/7 luminescence, 60 min; at 20 µM; active compounds read high

Sequence of Caspase-3 (Homo sapiens) (P42574 whole entry, looked up): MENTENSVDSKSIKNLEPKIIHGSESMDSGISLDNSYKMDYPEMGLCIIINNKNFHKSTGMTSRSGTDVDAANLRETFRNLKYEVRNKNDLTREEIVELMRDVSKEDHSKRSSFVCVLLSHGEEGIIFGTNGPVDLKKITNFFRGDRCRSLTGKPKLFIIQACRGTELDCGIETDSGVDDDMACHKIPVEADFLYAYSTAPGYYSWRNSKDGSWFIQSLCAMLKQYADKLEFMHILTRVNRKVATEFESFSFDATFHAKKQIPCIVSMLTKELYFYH

Compound	inhibition
CN1CCC(CN)(N2CCN(c3ccccc3)CC2)CC1	-2.2% (inactive)
O=c1c2c(nc3n1CCCCC3)sc1c(O)cccc12	77.2% (active)
Cc1c(CN2CCC(CO)(CCOc3ccccc3)CC2)[nH]c2ccc(Cl)cc12	-3.8% (inactive)
c1ccc2c(CCN3CCNC[C@H]3Cc3cccc4ccccc34)cccc2c1	5% (inactive)
COc1ccccc1-c1sc2ccccc2c1-c1ccc(C(C)=O)cc1	12.1% (inactive)
O=c1cc(CO)oc(C(Nc2cccc(C(F)(F)F)c2)c2ccccn2)c1O (stereo not drawn)	-1.4% (inactive)
Cc1ccc(C(C(=O)NCC2CCCO2)N(C(=O)c2snc(C(N)=O)c2N)c2ccc(C(C)C)cc2)o1 (stereo not drawn)	-0.8% (inactive)
O=c1cc(CO)oc(C(Nc2cccc([N+](=O)[O-])c2)c2ccccn2)c1O (stereo not drawn)	1.9% (inactive)
S=c1nc2ccccc2c2nc(-c3cccnc3)[nH]n12	16% (inactive)
Cc1ccccc1C(=O)OC1OC(=O)C(Cl)=C1Nc1ccccc1 (stereo not drawn)	-0.3% (inactive)
CCN1C(=NCc2ccc(OC)cc2)N[C@@H](CCc2ccccc2)[C@H](C(=O)NCc2ccc(OC)cc2)[C@H]1C	-3.2% (inactive)
COc1ccc2sc(-c3ccccc3OC)c(-c3ccc(OCCN4CCCC4)cc3)c2c1	-2.6% (inactive)
CC1CC(C)(C)n2c(O)c(N=NC(N)=S)c3cccc1c32 (stereo not drawn)	-2.8% (inactive)
Cc1cccc(OCC(O)CN2CCN(CCN3C(=O)c4cccc5cccc(c45)C3=O)CC2)c1C (stereo not drawn)	2.6% (inactive)
C=C1c2c(Cl)ccc(O)c2C(O)=C2C(=O)[C@]3(O)C(O)=C(C(N)=O)C(=O)[C@@H](N(C)C)[C@@H]3[C@@H](O)C12 (stereo partly drawn)	1.1% (inactive)
Cc1ccc(C(=O)N/C(=C/c2ccc(-c3cccc([N+](=O)[O-])c3)o2)C(=O)NCCCN(C)C)cc1	-0.7% (inactive)
COc1ccc(-c2sc3ccccc3c2-c2ccc(OCCN3CCOCC3)cc2)cc1	0.1% (inactive)
Cc1ccc(-c2noc(CCC(=O)Nc3ccccc3N3CCN(C)CC3)n2)cc1	-3.5% (inactive)
CC(C)n1cnc2c(Nc3cccc(Cl)c3)nc(N(CCO)CCCO)nc21	-1.5% (inactive)
COc1cccc2sc3cc(NCC[C@@H]4CCCN4C)ccc3c(=O)c12	63.1% (active)
COc1ccc2sc(-c3ccc(S(C)(=O)=O)cc3)c(C#Cc3cncn3C)c2c1	0.2% (inactive)
COc1ccnc2c1c(=O)n(Cc1cccc(F)c1)c(=O)n2C	-0.3% (inactive)
Cc1ccc(NC2=C(Cl)C(=O)OC2OC(=O)c2ccccc2C)cc1 (stereo not drawn)	0.6% (inactive)
COc1ccc(/C=N\NC(=O)c2sc(N)nc2C)cc1OC	23% (inactive)

Compound	inhibition
C#CCOCCOCCOCCNc1nc(N2CCN(C(=O)C([C@@H](C)CC)n3cc(C(N)COC(=O)C(F)(F)F)nn3)CC2)nc(N2CCN(C(=O)[C@H](CCCCN)n3cc(C(N)CC(C)C)nn3)CC2)n1 (stereo partly drawn)	-1% (inactive)
Cc1cccc(-c2nc3ccc(C(=O)NCCN4CCN(C)CC4)cc3nc2-c2cccc(C)c2)c1	-4% (inactive)
C#CCOCCOCCOCCNc1nc(N2CCN(C(=O)CCCCCCCCCCNC(=O)[C@H]([C@@H](C)CC)n3cc(CCCCN=C(N)N)nn3)CC2)nc(N2CCN(C(=O)CCCCCCCCCCNC(=O)[C@H](CO)n3cc(CCCSC)nn3)CC2)n1	-0.7% (inactive)
CN(C)c1ccnc2sc3c(=O)n(Cc4ccccc4)cnc3c12	-2.2% (inactive)
C#CCOCCOCCOCCNc1nc(N2CCN(C(=O)CCCCCCCCCCNC(=O)[C@H](CCCCN)n3cc(C)nn3)CC2)nc(N2CCN(C(=O)CCCCCCCCCCNC(=O)[C@H](CO)n3cc(CCCSC)nn3)CC2)n1	-3.2% (inactive)
COc1ccccc1NC(=O)CSc1nnc(-c2ccoc2C)n1CCc1ccccc1	-0.3% (inactive)
COc1ccc(C(CNC(=O)c2ccc(S(=O)(=O)Nc3ccccc3F)cc2)N(C)C)cc1 (stereo not drawn)	2.2% (inactive)
CC1CN(C(=O)CCC(=O)NCCCN2CCC(Cc3ccccc3)CC2)c2cc(Cl)ccc2O1 (stereo not drawn)	0.6% (inactive)
CC[C@@H](C)[C@@H]1CN([C@@H](C)CN2CCC[C@H]2CN2C(N)=NC[C@H]2C(C)C)C(=N)N1CCc1ccc(Cl)c(Cl)c1	2.5% (inactive)
COc1ccc(-n2nnnc2-c2nc3ccccc3s2)cc1	85.5% (active)
CCCCN(CCCC)CCC(O)c1cc2c(Cl)cc(Cl)cc2c2cc(C(F)(F)F)ccc12 (stereo not drawn)	3.4% (inactive)
C[C@@H](CN1CCC[C@H]1CN1C(N)=NC[C@@H]1Cc1ccccc1)N1C[C@@H](Cc2ccccc2)N(CCCC2CCCC2)C1=N	1.4% (inactive)
NC(=O)NC(CC(=O)NNC(=O)c1ccccn1)c1ccc(Cl)cc1 (stereo not drawn)	-0.9% (inactive)
NC(N)=Nc1nc(-c2ccccc2)c2cc(Cl)ccc2n1	-2.7% (inactive)
CN(C)CCCN(C(=O)c1ccc(S(=O)(=O)N2CCCCCC2)cc1)c1nc2cc3c(cc2s1)OCCO3	1.4% (inactive)
COc1cccc(N(C(=O)c2snc(C(N)=O)c2N)C(C(=O)NCC2CCCO2)c2c[nH]c3ccccc23)c1 (stereo not drawn)	-8.9% (inactive)
COc1cccc(Cn2cnc3c([N+](=O)[O-])c(C)c(C)cc32)c1	-0.7% (inactive)
O=C(CCCCCN1C(=O)c2cccc3cccc(c23)C1=O)NCc1ccco1	-1.7% (inactive)
CCC(C(=O)NC1CCCC1)N(C(=O)c1snc(C(N)=O)c1N)c1ccc2c(c1)OCCO2 (stereo not drawn)	1.4% (inactive)
C#CCOCCOCCOCCNc1nc(N2CCN(C(=O)CCCCCCCCCCNC(=O)Cn3cc(CCCCCN)nn3)CC2)nc(N2CCN(C(=O)CCCCCCCCCCNC(=O)[C@H](CO)n3cc(CCCSC)nn3)CC2)n1	3% (inactive)
O=S(=O)(c1ccc(NC(=S)NN=C(C2CC2)C2CC2)cc1)N1CCOCC1	3.2% (inactive)
O=C(COC(=O)Cn1cnc2ccccc2c1=O)NCc1ccccc1Cl	-0.6% (inactive)
NC[C@H](Cc1ccccc1)NCCc1cc(C(F)(F)F)cc(C(F)(F)F)c1	-2.6% (inactive)
C#CCOCCOCCOCCNc1nc(N2CCN(C(=O)C([C@@H](C)O)n3cc([C@@H](N)CCCCN)nn3)CC2)nc(N2CCN(C(=O)[C@H](CCCCN)n3cc(CN)nn3)CC2)n1 (stereo partly drawn)	1.6% (inactive)
